Experimental data as given in PubChem BioAssay AID1645887 (National Center for Advancing Translational Sciences (NCATS), 2021).
Where “and” joins values, the source holds several entries; their conditions need not be identical. Identical values can stand only once. The whole screen tested about 16,000 compounds, of which about 40 (0.2%) were called active. Not shown: some 1% with an inconclusive outcome. What follows is part of a selection rich in actives, with near analogues and random picks from the rest. Unmarked numbers belong to inactive results. Calls come from the whole dose curve; as a rule, active = well fitted activation curve with a large enough effect; inconclusive = small, poorly fitted or top-dose-only effect, or another doubt; inactive = no such curve, though single readings can be large or run the other way.

The molecules below were run against Rap guanine nucleotide exchange factor 4 (Homo sapiens) (UniProt Q8WZA2) (assay: Validation qHTS for agonist of cAMP-regulated guanine nucleotide exchange factor 4 (EPAC2)). Details: EPAC2 Rap1B BODIPY-GDP exchange, fluorescence; activation: stronger effect = higher value.
Rap guanine nucleotide exchange factor 4 (Homo sapiens), sequence (Q8WZA2 whole entry, looked up): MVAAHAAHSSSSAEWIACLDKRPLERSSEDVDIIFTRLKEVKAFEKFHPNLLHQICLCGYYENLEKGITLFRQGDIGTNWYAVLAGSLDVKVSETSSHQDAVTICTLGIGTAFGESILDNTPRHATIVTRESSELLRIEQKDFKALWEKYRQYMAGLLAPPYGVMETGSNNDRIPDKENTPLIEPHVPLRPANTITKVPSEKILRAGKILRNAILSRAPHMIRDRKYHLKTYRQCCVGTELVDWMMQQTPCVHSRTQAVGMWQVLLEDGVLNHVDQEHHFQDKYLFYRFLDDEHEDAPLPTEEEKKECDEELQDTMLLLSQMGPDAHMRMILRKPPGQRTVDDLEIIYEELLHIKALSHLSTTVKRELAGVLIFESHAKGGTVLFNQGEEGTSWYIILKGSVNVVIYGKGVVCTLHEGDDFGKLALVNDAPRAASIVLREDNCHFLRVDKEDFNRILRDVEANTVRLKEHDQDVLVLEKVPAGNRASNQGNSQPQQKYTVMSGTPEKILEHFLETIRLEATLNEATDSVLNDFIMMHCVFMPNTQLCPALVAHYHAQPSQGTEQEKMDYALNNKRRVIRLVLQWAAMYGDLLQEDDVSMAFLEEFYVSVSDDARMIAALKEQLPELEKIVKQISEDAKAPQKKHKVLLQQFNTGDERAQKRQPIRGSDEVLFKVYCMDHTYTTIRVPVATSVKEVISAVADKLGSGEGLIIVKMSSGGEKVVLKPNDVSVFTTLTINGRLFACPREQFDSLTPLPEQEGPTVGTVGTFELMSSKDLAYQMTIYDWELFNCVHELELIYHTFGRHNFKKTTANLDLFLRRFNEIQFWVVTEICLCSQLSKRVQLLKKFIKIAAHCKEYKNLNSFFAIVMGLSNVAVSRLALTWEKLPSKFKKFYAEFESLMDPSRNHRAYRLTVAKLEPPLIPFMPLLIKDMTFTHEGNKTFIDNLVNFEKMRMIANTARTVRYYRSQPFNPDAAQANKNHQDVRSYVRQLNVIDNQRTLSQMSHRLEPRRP
Procedure, shortened: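 Signal normalized against 6.5 mM cAMP as agonist control. Mix of EPAC2 (100 nM), RAP1B-BODIPY-GDP (250 nM) and GDP (50 uM) was read kinetically at 480/540 nm, every 5 min over 30 min, after 5 min room-temperature incubation with compound.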
% is set by controls: 0 for no effect and ±100 for the full control effect; potency is the fitted concentration of half-maximal effect.
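Throughout, for activation: exchange makes BODIPY-GDP fluorescence drop when released from Rap1B; series mostly up to about 150 µM.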

Compound | activation | Potency
COCCn1c(=O)c(CCc2ccccc2)nc2cnc(N3CCN(C)CC3)nc21 | -2.75% | –
COc1ccccc1CNc1ccnc(-c2ccoc2)n1 | -10.4% | –
COCC(=O)N1CCC2(CC1)CN(c1cccc(-c3ccccc3)c1)C2 | -17% | –
O=C(c1cn(C2CCCN(Cc3cc(Cl)ccc3O)C2)nn1)N1CCCCC1 (stereo unspecified) | -0.543% | –
C=C1CCC(OC(C)=O)/C(C)=C/CC2[C@H]1CC2(C)C (stereo partly specified) | -15.7% | –
FC(F)OC(Cl)C(F)(F)F (stereo unspecified) | – | 31.6 µM (active)
CN(CCO)C(=O)c1cn(C2CCCN(Cc3ccc(C(F)(F)F)cc3)C2)nn1 (stereo unspecified) | -15.8% | –
Cc1c(C(=O)NCCCc2ccncc2)cnn1-c1nccc(-c2ccccc2F)n1 | -21.1% | –
C[C@@H](N)CCCP(=O)(O)O | -1.34% | –
Cc1cccnc1-c1cccc2c1OC(CNC(=O)C(=O)c1ccccc1)C2 (stereo unspecified) | -7.04% | –
Cc1cccc(CNc2nc(-c3ccc4c(c3)OCO4)nc3ccccc23)c1 | 5.64% | –
NC(=S)c1ccc[n+]([C@@H]2O[C@@H](COP(=O)([O-])OP(=O)(O)OC[C@H]3O[C@@H](n4cnc5c(N)ncnc54)[C@H](OP(=O)(O)O)[C@@H]3O)C(O)C2O)c1 (stereo partly specified) | -34.4% | –
Cc1noc(C)c1-c1nccc(NC2CC2)n1 | -2.86% | –
COc1ccc(C(=O)N2CCC3(CC2)c2ccccc2[C@@H](NC(=O)c2ccccn2)[C@@H]3OC)c(O)c1 | 3.44% | –
COC(=O)C1CCN(Cc2ccc3c(c2)CN(C(=O)c2ccc(-n4cnnn4)cc2)CCO3)CC1 | -3.06% | –
Nc1ncnc2c1ncn2[C@@H]1O[C@H](COP(=O)(O)OP(=O)(O)OP(=O)(O)O)[C@@H](O)[C@H]1O | 1.95% | –
COc1cc(CN2CCOc3ccc(C(O)c4cccnc4)cc3C2)cc(OC)c1 (stereo unspecified) | -13.6% | –
C[C@@H]1CN(Cc2ccc3c(c2)CN(Cc2cccc4c2OCO4)CCO3)C[C@H](C)O1 | -2.91% | –
Cc1nc(NCc2c(F)cccc2F)sc1-c1ccn(CCN2CCOCC2)n1 | -13.4% | –
CC(=O)NCCNc1nc(-c2ccccc2CN(C)C)nc2ccccc12 | -19.9% | –
Cc1cc2nc3c(=O)[nH]c(=O)nc-3n(C[C@H](O)[C@H](O)[C@H](O)COP(=O)(O)OP(=O)(O)OC[C@H]3O[C@@H](n4cnc5c(N)ncnc54)[C@H](O)[C@@H]3O)c2cc1C | – | 89.1 µM (active)
CCCCCCC[n+]1ccc(/C=C/c2c(C)[nH]c3ccccc23)c2ccccc21 | -18.3% | –
CC(=O)Oc1ccc2c(c1)CCC1C2CC[C@]2(C)C(OC(C)=O)CCC12 (stereo partly specified) | -1.9% | –

Compound | activation | Potency
Cc1cc2nc3c(=O)[nH]c(=O)nc-3n(C[C@H](O)[C@H](O)[C@H](O)CO)c2cc1C | – | 79.4 µM (active) and 100 µM (active)
Nc1ncnc2c1ncn2[C@@H]1O[C@H](COP(=O)(O)OP(=O)(O)OP(=O)(O)OP(=O)(O)OC[C@@H]2O[C@H](n3cnc4c(N)ncnc43)[C@@H](O)[C@H]2O)[C@@H](O)[C@H]1O | 12.8% and -62.2% | –
COc1cccc(CNC(=O)c2c(OC)cc(=O)n3c2CCN(C(=O)c2csc(C)n2)CC3)c1 | 1.41% | –
CN1CCCC(CNC(=O)c2cnn(-c3ncc4c(n3)-c3ccccc3CC4)c2C2CC2)C1 (stereo unspecified) | -10.8% | –
O.O.O.O.O.O.O.O=S(=O)([O-])[O-].[Co+2] | -48.9% | –
N#Cc1ccc(CN2CC[C@@]3(CCCN(C(=O)c4ccco4)C3)C2)cc1 | -12.3% | –
COc1ccccc1CN1[C@@H](CC(=O)O)c2ccccc2S1(=O)=O | -19.4% | –
Cc1cccc(CN2Cc3cccc4c3[C@H](C=CC4)CC2=O)c1 | -35.8% | –
OCCN(CCO)c1nc(N2CCCCC2)c2nc(N(CCO)CCO)nc(N3CCCCC3)c2n1 | – | 112 µM (active) and 100 µM (active)
COc1ccc2c(c1)-c1nc(-n3ncc(C(=O)NCC4CCCN(C)C4)c3C3CC3)ncc1CC2 (stereo unspecified) | 1.91% | –
C/C1=C2N=C(/C=C3N=C(/C(C)=C4\[N-][C@@](C)([C@@H]5N=C1[C@](C)(CCC(=O)NCC(C)OP(=O)(O)O[C@H]1[C@@H](O)[C@@H](n6cnc7cc(C)c(C)cc76)O[C@@H]1CO)[C@H]5CC(N)=O)[C@@](C)(CC(N)=O)[C@@H]4CCC(N)=O)[C@@](C)(CC(N)=O)[C@@H]\3CCC(N)=O)C(C)(C)[C@@H]/2CCC(N)=O.CC(=O)O.[Co] (stereo partly specified) | – | 56.2 µM (active)
O=C(O)COc1ccc(CCNS(=O)(=O)c2ccccc2)s1 | 2.15% | –
CCN(CC)CCCC(C)Nc1cc(/C=C/c2ccccc2Cl)nc2cc(Cl)ccc12 (stereo unspecified) | 16.5% | –
COc1cccc(Nc2ncc3nc(C)c(=O)n(C[C@H]4CCCO4)c3n2)c1 | -13.4% | –
COc1ncc2nc(C)c(=O)n(Cc3cccs3)c2n1 | -6.26% | –
O=C(NCc1ccncc1)c1cnn(-c2nccc(-c3cccs3)n2)c1C1CC1 | -7.47% | –
[C-]#[N+]c1cc(-c2ccncc2)c(C)[nH]c1=O | -4.45% | –
CN(C)CCc1c[nH]c2ccc(C[C@H]3COC(=O)N3)cc12 | – | 126 µM (active)
O=C(Nc1ccc(C(F)(F)F)cc1[N+](=O)[O-])O[C@H]1[C@H](Cc2ccccc2)NS(=O)(=O)[C@H]2C[C@@H]3C=C[C@]12O3 | -19.6% | –
OCC1OC(n2cnc3c(Cl)nc(Cl)nc32)C(O)C1O (stereo unspecified) | -15.7% | –
Cc1cc(=O)oc2c(O)c(O)ccc12 | -5.12% | –
CCOC(=O)CCC(=O)O[C@H]1C(O[C@@H]2C(C)[C@H](O[C@H]3C[C@@](C)(OC)C(O)C(C)O3)C(C)C(=O)OC(CC)[C@@](C)(O)C(O)[C@H](C)C(=O)C(C)C[C@]2(C)O)OC(C)CC1N(C)C (stereo partly specified) | -16.2% | –
CCN(CC)CCCC(C)Nc1ccnc2cc(Cl)ccc12 (stereo unspecified) | -8.87% and 0.526% and -22.7% | –
